High-throughput results: PubChem, The Scripps Research Institute Molecular Screening Center
TEAD-YAP block: TEAD-YAP interaction inhibition | actives 1.4% (n = 640,000) | HEK-TIYL cells, TEAD-Gal4/YAP UAS-luciferase luminescence | AID 1259422 | inhibition, % at 9.12 µM; in the data active = inhibition above about 32%;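 also: 0% = median of test compound wells and 100% = reference inhibitor wells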
GPR151 ag: activators of human GPR151; actives 1% (n = 650,000); Q8TDV0; PathHunter beta-arrestin GPR151 cells, luminescence; AID 1508602; activation, % at 11.2 µM; in the data active = activation above about 4.9%;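 also: 0% = median of compound wells and 100% = cells with positive control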
FBW7 activator: activators of human E3 ligase FBW7; AlphaScreen FBW7–phospho-cyclin E peptide binding, activator screen; normalized activity (activation), % at 26.1 µM; AID 1259310; actives 0.13% (n = 650,000); in the data active = normalized activity above about 1.9%;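 also: purified mutant Fbw7 with reduced substrate affinity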
MITF primary: blocks human microphthalmia-associated transcription factor | O75030 | AlphaScreen MITF homodimerization, bead proximity signal | inhibition, % at 2.6 µM | actives 0.91% (n = 650,000) | AID 1259374; in the data active = inhibition above about 50%;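 also: 0% = vehicle wells with protein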
GPR151 confirm: confirmation of human GPR151 activators. shares compounds with GPR151 ag. GPR151 PathHunter beta-arrestin cells, luminescence, 90 min; % of EA-reagent control over plate median. activation, % at 11.2 µM. 6,700 tested, under 10 active. AID 1508609;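 active = mean percent activation across replicates above the confirmation screen cutoff of 4.91%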
GPR119 counter: activates human GPR119 in a GPR151 counter-screen | actives 0.3% (n = 6,700) | AID 1508611 | shares compounds with GPR151 ag | GPR119 PathHunter beta-arrestin cells, luminescence, 90 min; 0 = compound-well median, 100 = enzyme-acceptor control | activation, % at 11.2 µM;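 active = mean percent activation in the counterscreen above 29.09%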;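 also: counterscreen on off-target GPR119 to flag nonselective hits from the GPR151 activator screen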
Target sequence (Q8TDV5 whole entry, looked up): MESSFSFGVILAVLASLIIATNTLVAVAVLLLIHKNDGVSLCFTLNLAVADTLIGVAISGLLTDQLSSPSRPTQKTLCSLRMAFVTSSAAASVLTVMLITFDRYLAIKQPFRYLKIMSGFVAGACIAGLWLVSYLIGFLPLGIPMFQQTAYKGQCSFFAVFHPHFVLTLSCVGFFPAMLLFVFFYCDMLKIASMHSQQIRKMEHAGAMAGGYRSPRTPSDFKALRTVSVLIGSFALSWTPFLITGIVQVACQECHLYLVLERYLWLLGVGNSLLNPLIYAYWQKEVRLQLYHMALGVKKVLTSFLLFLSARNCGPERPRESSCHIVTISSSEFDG
Starred values were filed as active, the others as inactive; . = no result shown; ! = a repeat was not active. The list is not random: actives were taken first. Their share in the collection is about 3.5%.

SMILES	TEAD-YAP block	GPR151 ag	FBW7 activator	MITF primary	GPR151 confirm	GPR119 counter
O=c1[nH]c(=O)c2sc3nc(-c4ccncc4)cc(C(F)(F)F)c3c2[nH]1	2	6.3*	0	2	1	2
c1ccc(-c2nc(NCc3cccnc3)c3ncn(-c4ccccc4)c3n2)cc1	17	-1	0	2	.	.
Cc1nc2c(C(=O)O)cnn2c(C)c1Cc1ccc(Cl)cc1	7	5.8*	0	6	1	8
CCOC(=O)C1=C(C)NC(SCC(=O)Nc2cc(C)on2)=C(C#N)C1c1cccs1 (centres undefined)	16	5.8*	0	9	-1	-8
COC(=O)CCS(=O)(=O)c1ccc(Oc2ccc(S(=O)(=O)CCC(=O)OC)cc2)cc1	14	5.7*	0	1	1	-3
CC(=O)Nc1cccc(N=Cc2cc([N+](=O)[O-])cc(C)c2O)c1	-26	7.4*	0	4	-1	3
COc1ccc(OS(=O)(=O)c2cn(C)c(=O)n(C)c2=O)cc1	-3	0	0	0	.	.
CC(C)N1CCN(c2ccc(Oc3cc(Nc4ccccc4C(N)=O)c(C(F)(F)F)cn3)cc2)CC1	14	-1	1	12	.	.
Cc1cc(C)c2sc(NC(=O)CCC3CCCC3)nc2n1	-11	5.3*	0	-6	1	-7
COc1ccc([C@H]2C(C#N)=C(N)OC3=C2C(=O)CC(C)(C)C3)c([N+](=O)[O-])c1OC	-7	0	0	17	.	.
COc1ccc(CCNc2cc(N3CCCC3)ccc2[N+](=O)[O-])cc1OC	-5	-1	0	3	.	.
COc1ccc(CN2CCCC2)c(OC)c1	8	1	0	26	.	.
CCN(CC)c1cc(N)c([N+](=O)[O-])cc1F	12	6.5*	0	22	1	2
O=[N+]([O-])c1cc([N+](=O)[O-])c2cccnc2c1Nc1cccc2cccnc12	10	-1	0	21	.	.
CCCNC(=O)C1CCN(C(=O)N2CC(C)Oc3ccccc32)CC1 (centres undefined)	5	-2	0	-5	.	.
Cc1cc(NC(=O)Cn2c3ccccc3c(=O)c3ccccc32)no1	3	-1	0	-5	.	.
COc1ccccc1OC1OC2COC(c3ccco3)OC2C(O)C1NC(C)=O (centres undefined)	-2	15*	0	-2	1	5
CCOC(=O)N1CCN(C(=S)Nc2cc(OC)ccc2OC)CC1	7	5.2*	0	10	0	1
CCCCNC(=O)NNc1ccc(S(=O)(=O)N2CCCCC2)cn1	-5	4	0	5	.	.
CCOC(=O)CNc1c(-c2ccc(O)cc2)nc2cnccn12	-6	1	0	-3	.	.
O=C1CC(C(=O)N2CCC3(CC2)CC3C(=O)NCCC2=CCCCC2)c2ccccc21 (centres undefined)	-5	5.5*	0	-4	0	6
COc1ccc(NC(=S)Nc2ccc(S(=O)(=O)N3CCOCC3)cc2)c(OC)c1	5	5.2*	0	6	1	4
CCCCNC(=O)COC(=O)c1ccc2c(c1)S(=O)(=O)c1ccccc1C2=O	6	0	0	7	.	.
O=C(Cc1ccccc1)Nc1cnn(-c2cccc(C(=O)Nc3cccc(CN4CCOCC4)c3)c2)c1	4	5.2*	0	-7	0	-2
FC(F)(F)c1ccc(Nc2nc(Nc3ccc4c(c3)OCO4)c3[nH]cnc3n2)cc1	1	-1	0	8	.	.
SMILES	TEAD-YAP block	GPR151 ag	FBW7 activator	MITF primary	GPR151 confirm	GPR119 counter
CC1(C)c2ccccc2N(CC(=O)NCc2ccc(Cl)cc2)C12C=Cc1cc([N+](=O)[O-])ccc1O2 (centres undefined)	-5	6.3*	0	10	-1	-4
Cc1ccc(S(=O)(=O)n2c(SCC(=O)NCCc3ccccc3)nc3ccccc32)cc1	-7	5.4*	0	8	0	6
COc1cc(=O)n2c(c1C(=O)NCc1ccsc1)CCN(C(=O)c1nonc1C)CC2	-5	10*	0	-5	0	11
CCc1ccc(/C=C2/Sc3ccccc3N(CC(=O)NCc3cccnc3)C2=O)cc1	29	2	0	10	.	.
CC(C)CCNC(=O)c1cc2c(s1)CS(=O)(=O)C2	1	6.5*	0	11	0	10
O=C(O)CNc1ncnc2ccc(Br)cc12	3	-1	0	13	.	.
CC(Oc1ccccc1)C(=O)Nc1ccc(F)c([N+](=O)[O-])c1 (centres undefined)	28	2	0	3	.	.
COc1ccc(CCN(C)C2CCCN(Cc3c(C)nn(C)c3Cl)C2)cc1OC (centres undefined)	9	5.9*	0	12	0	4
COc1ccc(/C=N/NC(=O)c2cc(-c3ccc(C)o3)[nH]n2)cc1	9	-1	0	17	.	.
Cc1cc(N)c2ccccc2[n+]1CCCCCCCCCCCCCC[n+]1c(C)cc(N)c2ccccc21	84*	6.6*	0	-16	1	-6
CCN(CC)C(=O)Cn1c(=O)n(-c2ccc(C)cc2)c(=O)c2oc3ccccc3c21	12	5.2*	0	16	0	-3
CCCCCCCCCCCCCCCCOP(=O)(O)OCC[N+](C)(C)C	5	11*!	0	-13	0	6
Cc1cccc(C)c1NC(=O)C(=O)NCCc1ccc(F)cc1	-6	6.4*	0	-7	0	-5
COc1ccc(OC)c(NC(=O)CSc2nc3ccccc3c(=O)n2CC2COc3ccccc3O2)c1 (centres undefined)	0	0	0	0	.	.
C=CCn1c(SC(C)C)nc2c1c(=O)n(C)c(=O)n2C	-1	8.6*	0	3	0	3
COc1cc(C(O)COc2ccccc2OC)ccc1O (centres undefined)	1	1	0	-5	.	.
O=C(c1ccc(CN2C(=O)CCn3nccc32)cc1)N1CCOCC1	-2	7.2*	0	1	0	-9
CC(CO)NC(=O)COc1ccc(-c2ccccc2)cc1CN(C)C (centres undefined)	0	3	0	-2	.	.
CCC1=Nc2cc(C(=O)NCCCN3CCOCC3)ccc2Sc2ccccc21	2	0	0	3	.	.
COc1ccc(NC(=O)c2cc3cccc(OC)c3oc2=Nc2ccc(C(=O)O)cc2)c(OC)c1	5	2	0	1	.	.
CCc1ccc(N2C(=O)NC(=O)/C(=C/c3ccc(OC)c(O)c3)C2=O)cc1	-4	2	0	17	.	.
Cc1cc(=O)n(C)c(=O)n1CCCOc1cccc([N+](=O)[O-])c1	0	-1	0	5	.	.
COC(=O)c1sc(NC(=O)c2sc3ccccc3c2Cl)nc1C	-59	2	0	28	.	.
